Bioassay records: PubChem BioAssay, National Center for Advancing Translational Sciences (NCATS)
This is a sample that favours compounds with a hit; in the whole collection about 7.4% have one here.
CRE Fsk mod = CRE-bla signaling modulation under forskolin stimulation; 71,000 tested, 2.5% active; CHO CRE-bla reporter (cAMP response element driving beta-lactamase), forskolin EC10, beta-lactamase ratio; Potency, µM (titrated, usually from 38.2 µM), inactives show at the top dose activity change, negative = inhibition, most hits filed as activators; active means well fitted activation curve with a large enough effect in the signal ratio, with a control signal flat, not every such curve was filed as active; inconclusive means small, poorly fitted or top-dose-only effect, or effect the other way, or a change in a side signal; the % refers to the signal ratio; further: potency means the concentration at half of the fitted maximal effect; % of control where 0% means no effect
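Modulation of forskolin signalling: compounds in titration series added with EC10 NKH 477 to CHO cells carrying a CRE-driven beta-lactamase reporter, 3 h, 37C. CCF4 FRET ratio (460/530 nm, ex 405 nm) gives %activity and AC50.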
ERK AVP inh = vasopressin-driven ERK pathway inhibition. HEK293-V1b, vasopressin-stimulated pERK AlphaScreen. Potency, µM (top dose mostly 57.5 µM), for inactives: at the highest dose activity, negative = inhibition, hits mostly inhibitors. 72,000 tested, 0.99% active; further: potency means the concentration at half of the fitted maximal effect; on the % scale 0 is the no-effect control and ±100 the full control effect; nearly all actives have a fitted effect of over 55% in size
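Phosphorylated ERK1/2 detected via AlphaScreen bead proximity in lysates of V1b-expressing HEK293 cells given 25 nM vasopressin for 5 min after 30 min compound exposure (37 °C). AC50 from Hill equation; basal DMSO 0%, vasopressin 100%.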
TSHR ag = activates the human thyroid stimulating hormone receptor; Potency, µM (top dose mostly 57.1 µM), for inactives: top-dose activation, hits mostly activators; P16473; 73,000 tested, 0.48% active; HEK293-CNG-TSHR cells (CNG channel as cAMP sensor), membrane potential dye, cAMP; active means well fitted activation curve with a large enough effect in the main read-out, with a control signal flat, not every such curve was filed as active; inconclusive means small, poorly fitted or top-dose-only effect, or a change in a side signal; inactive means no such curve, though single readings can be large or run the other way; % of control where 0% means no effect;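 further: the control signal comes from parental cells without the receptor; potency means the concentration at half of the fitted maximal effect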
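HEK 293 cells stably expressing TSHR and a modified CNG channel, with CNG-only parental cells as counterscreen, were preloaded 60 min at room temperature with membrane potential dye containing 100 uM RO 20-1724. Compound exposure was 30 min, and depolarization was read as fluorescence at 590 nm.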
HEK293 cAMP ctrl = counter-screen for TSHR agonists: cAMP increase in parental HEK293. parental HEK293 CNG cAMP sensor, membrane potential fluorescence. Potency, µM (series often up to 57.1 µM), inactives show top-dose activation, actives largely listed as activators. 73,000 tested, 2.5% active; further: potency means the concentration at half of the fitted maximal effect; % of control where 0% means no effect; nearly all actives have a fitted effect of over 55% in size
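Counterscreen for endogenous-receptor signalling: CNG-channel HEK 293 cells report cAMP rise by membrane depolarization. After 60 min dye equilibration with 100 uM RO 20-1724, compounds incubated 30 min before bottom-read fluorescence at 590 nm.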
Tau filament bind = binders of human tau filaments; P10636; recombinant tau filaments, thioflavin S fluorescence, 15 h; filaments grown with octadecylsulfate alongside compound; Potency, µM (top dose mostly 57.1 µM), for inactives: top-dose activity change, negative = inhibition; 71,000 tested, 2% active; AID 596;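 further: potency means the concentration at half of the fitted maximal effect; on the % scale 0 is the no-effect control and ±100 the full control effect; actives lower thioflavin S fluorescence by blocking filaments or displacing dye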
Target sequence (P10636 whole entry, looked up): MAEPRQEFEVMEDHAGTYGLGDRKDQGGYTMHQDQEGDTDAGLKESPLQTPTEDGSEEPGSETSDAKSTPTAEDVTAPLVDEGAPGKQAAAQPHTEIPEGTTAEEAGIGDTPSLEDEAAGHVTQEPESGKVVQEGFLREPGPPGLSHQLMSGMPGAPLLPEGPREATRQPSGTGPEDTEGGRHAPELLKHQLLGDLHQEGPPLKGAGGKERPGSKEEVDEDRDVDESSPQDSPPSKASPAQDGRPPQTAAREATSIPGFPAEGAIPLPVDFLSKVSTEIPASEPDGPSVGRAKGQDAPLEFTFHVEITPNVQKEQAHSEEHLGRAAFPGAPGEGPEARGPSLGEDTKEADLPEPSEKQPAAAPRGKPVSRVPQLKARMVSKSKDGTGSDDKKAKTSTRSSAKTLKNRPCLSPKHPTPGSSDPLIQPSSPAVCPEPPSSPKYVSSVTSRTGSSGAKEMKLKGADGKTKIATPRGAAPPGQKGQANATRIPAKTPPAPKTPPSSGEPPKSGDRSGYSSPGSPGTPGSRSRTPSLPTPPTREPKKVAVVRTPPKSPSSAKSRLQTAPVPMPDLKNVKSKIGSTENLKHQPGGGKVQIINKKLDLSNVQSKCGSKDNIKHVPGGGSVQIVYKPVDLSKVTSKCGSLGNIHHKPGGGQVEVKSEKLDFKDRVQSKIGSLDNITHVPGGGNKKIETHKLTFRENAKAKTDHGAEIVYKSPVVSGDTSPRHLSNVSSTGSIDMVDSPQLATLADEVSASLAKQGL
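Quantitative HTS: thioflavine S signal from ODS-induced tau filaments, excited at 450 nm, emission 510 nm. Conditions: 1 uM tau, 30 uM ODS, 15 h at 37 C, pH 7.4.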
CHO via 24h = cytotoxicity in CRE-bla CHO cells at 24 h; shares compounds with CRE Fsk mod; CRE-bla CHO viability, ATP luminescence, 24 h; activity, negative = viability loss, % at 46.1 µM; 120 tested, under 10 active
CHO tox 40h = cytotoxicity in CRE-bla CHO cells at 40 h; shares compounds with CRE Fsk mod; CRE-bla CHO viability, ATP luminescence, 40 h; Potency, µM, for the others: max response, actives largely listed as inhibitors; 120 tested, under 10 active; AID 906
CRE-luc potent = boosts CRE luciferase signal in HEK293 cells; 120 tested, 80% active; shares compounds with CRE Fsk mod; Potency, µM (top dose mostly 38.3 µM), for inactives: top-dose activity, positive = activation, hits mostly activators; AID 907; HEK293 CRE-luc2P, NKH477 EC10 potentiation, luminescence, 4 h
Active calls of the source: *; ? = inconclusive; · = no result shown; ! = not active in a repeat; [ ] = remark or other dose. Unless noted, the call rests on the fitted dose curve; in most records, active means well fitted curve in the direction sought with a large enough effect; inconclusive means small, poorly fitted or top-dose-only effect, or another doubt; inactive means no such curve, though single readings can be large; an effect the other way counts as inactive or inconclusive.

SMILES	CRE Fsk mod	ERK AVP inh	TSHR ag	HEK293 cAMP ctrl	Tau filament bind	others
CCC(COC(=O)c1cc(OC)c(OC)c(OC)c1)(c1ccccc1)N(C)C (stereo not given)	·	32µM*	·	·	·
O=C(Nc1ccc2c(c1)OCO2)c1cn(Cc2ccc(F)cc2)nn1	-5%	-4%	-9%	-6%	13µM*
C#CCN[C@@H](C)Cc1ccccc1	-2%	-15%	·	5%	-10%
CCN1C(=O)c2c(C)nc3ccccc3c2C1=O	?	?	-3%	1%	16µM*
C[C@@]12CCC3C(CCC4=CC(=O)CC[C@]43C)C1CCC2O (stereo not given in full)	·	32µM*	·	·	·
O=C1C[C@@H]2OCC=C3CN4CC[C@]56c7ccccc7N1[C@H]5[C@@H]2[C@H]3C[C@@H]46	?	·	7%	6%	?
O=C(Oc1ccccc1)N1CCC[C@@]2(CCN(Cc3cc(C(F)(F)F)cc(C(F)(F)F)c3)C2)C1	?	9%	?	16µM*	-20%
CCCCn1c(NC(=O)c2ccco2)c(C(=O)OCC)c2nc3ccccc3nc21	?	-4%	?	6.3µM*	155%
COC(=O)c1cn(CCOc2ccccc2)c2ccccc12	8%	13%	?	20µM*	-8%
CCNC(=O)[C@@H]1O[C@@H](n2cnc3c(N)ncnc32)[C@@H](O)[C@H]1O	-11%	-38%	?	0.16µM*	6%
Cc1cc(Cl)ccc1OCC(=O)N1CCN(C)CC1	2%	-14%	2%	6%	4%
Cn1c(C(=O)N2CCC3(CC2)OCCO3)cc2c(=O)n(C)c3ccccc3c21	?	-21%	·	-9%	5%	CHO via 24h=-7;CHO tox 40h=-7%;CRE-luc potent=14µM*
Nc1nc(N)c(Cn2ccnc2)c(=O)[nH]1	1%[7.6 µM]	2%[11.5 µM]	?	?	5%[11.4 µM]
Clc1ccc(CO[C@@H](Cn2ccnc2)c2ccc(Cl)cc2Cl)cc1	26%[17.1 µM]	-5%[25.7 µM]	?	16µM*	2%[25.6 µM]
CC(C)=CCCC1(C)C=Cc2c(O)c3c(c(CC=C(C)C)c2O1)OC12C(=CC4CC1C(C)(C)OC2(C/C=C(/C)C(=O)O)C4O)C3=O (stereo not given)	·	5µM*	·	·	·
CN1[C@@H]2CC[C@H]1CC(OC(c1ccc(F)cc1)c1ccc(F)cc1)C2 (stereo not given in full)	?	-2%	?	32µM*	?
N#C/C(=C\c1ccc(O)c(O)c1)C(N)=S	?	16µM*!	?	?	78%
CC(C)[C@@H](Br)C(=O)NCC(=O)O	9%[7.6 µM]	6%[11.5 µM]	-9%[11.4 µM]	18%[11.4 µM]	-6%[11.4 µM]
COc1cc2c(c(OC)c1OC)-c1ccc(OC)c(=O)cc1[C@@H](NC(C)=O)CC2	1.3µM*	4%	?	1%	4%	CHO via 24h=-19;CHO tox 40h=-11%;CRE-luc potent=?
CCCn1c(C)c(C(=O)c2cccc3ccccc23)c2ccccc21	?	35%	?	13µM*	?
Clc1ccc(COC(Cn2ccnc2)c2ccc(Cl)cc2Cl)c(Cl)c1 (stereo not given)	?	-4%	0%[25.6 µM]	23%[25.6 µM]	125%[25.6 µM]
CO[C@@H]([CH2][Hg])CN1C(=O)c2ccccc2S1(=O)=O.Cn1c(=O)c2nc[nH]c2n(C)c1=O	3%[7.6 µM]	11%[11.5 µM]	2%[11.4 µM]	9%[11.4 µM]	-1%[11.4 µM]
O=C(O)c1cc2ccccc2oc1=O	-9%	·	?	20µM*	10%
CC(C)C(=O)N1CCN(CCN=Cc2c(O)n(C)c(=O)n(C)c2=O)CC1	·	·	·	·	·	CHO via 24h=0;CHO tox 40h=-4%;CRE-luc potent=-1%
C=CCN1CC[C@@]23CCCC[C@@H]2[C@@H]1Cc1ccc(O)cc13	1%	21%	21%	11%	0%
SMILES	CRE Fsk mod	ERK AVP inh	TSHR ag	HEK293 cAMP ctrl	Tau filament bind	others
COc1ccc(Cl)cc1NC(=O)CSc1ncnc2c1oc1ccccc12	0.1µM*	-20%	22%	10%	7%	CHO via 24h=-8;CHO tox 40h=-13%;CRE-luc potent=1.3µM*
Cn1cc(C(=O)N2CCC3(CC2)OCCO3)c2c3ccccc3n(C)c2c1=O	?	-32%	1%	10%	7%
O=S(=O)(O)F	-10%	23%	?	-24%	2%
C[C@@]12Cc3cnc(-c4ccccc4)nc3C[C@@H]1CC[C@@H]1[C@H]3CC[C@@](C)(O)[C@]3(C)CC[C@@H]12	0%[7.6 µM]	-7%[11.5 µM]	-1%[11.4 µM]	-9%[11.4 µM]	24%[11.4 µM]
COC[C@@H]1OC(=O)c2coc3c2[C@]1(C)C1=C(C3=O)[C@H]2CCC(=O)[C@]2(C)C[C@@H]1OC(C)=O	-22%	·	4%	8%	38%
CC(=O)[C@H]1CC[C@H]2[C@@H]3CCC4=CC(=O)CC[C@]4(C)[C@H]3CC[C@]12C	11%	?	?	?	83%
O=C(O)CN1CCN(CC(=O)O)CC(=O)[O][Hg][O]C(=O)C1	14%[7.6 µM]	-20%[11.5 µM]	2%[11.4 µM]	-7%[11.4 µM]	2%[11.4 µM]
O=C(O)[C@H](Cc1cnc[nH]1)N1C(=O)c2ccccc2C1=O	8%[7.6 µM]	11%[11.5 µM]	6%[11.4 µM]	6%[11.4 µM]	-5%[11.4 µM]
C[C@H](c1ccccc1)N1CCN([C@@H](C)c2ccccc2)CC1	4%[7.6 µM]	25%[11.5 µM]	9%[11.4 µM]	14%[11.4 µM]	-11%[11.4 µM]
CCc1ccccc1NC(=O)CSc1nnc([C@@H](N)Cc2c[nH]c3ccccc23)o1	-3%	-11%	16%	-4%	-24%
O=[N+]([O-])c1ccc2c3c(cccc13)CC2	9%	-11%	0%	19%	25µM*
CN1CCN(C(=O)COc2ccc3ccccc3c2Br)CC1	2.5µM*	31%	0%	5%	16µM*
O=C(Oc1ccccc1)N1CCC2(CCCN(Cc3ccccc3)C2)CC1	-5%	10%	?	?	7%
Cc1cccc(-n2c(CN3C(=O)c4ccccc4C3=O)nc3ccccc3c2=O)n1	-5%	12%	-1%	17%	-3%
CC(C)CCCC1(C)C=Cc2c(O)c3c(c(CCC(C)C)c2O1)OC12C(CC4CC1C(C)(C)OC2(CCC(C)C(=O)O)C4O)C3=O (stereo not given)	·	28%	·	·	·
CN(C(=O)c1ccco1)C1(c2ccccc2Cl)CCCCC1=O (stereo not given)	-10%	-19%	?	20µM*	7%
N#Cc1ccc(CN2CCCC3(CCN(C(=O)Oc4ccccc4)CC3)C2)cc1	-5%	4%	?	16µM*	2%
